The test system of this assay is PPARg:RXRa IVT, anti-PPARg (NR concentration 270 nM, RXRa partner concentration 90 nM). The assay can be described thus: PBM binding z-score (relative to random genomic background probes); higher = stronger binding; sequences stand for … in GC…GCGATTGACAGCGTAGAATGAAGG
The essentials:
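Ligand-free nuclear receptor dimers were bound for 1 h to custom Agilent 4×180K protein-binding microarrays. Detection used antibodies against each partner (one per run). Binding z-scores rest on regression-normalized fluorescence, with random background probes as the reference.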
In the case of CCTTGCGGGTCACGAGGTTATAGCACGACGAGCG, the PBM binding z-score is 6.59.

On to TCGAGTAGGTTACCAATGGGGCTTTCAGCTTTCT, for which the PBM binding z-score worked out at 2.45.

Consider CGTCCAAGGACAAGGTCAGTGAAAGAGACTCGAA, for which the PBM binding z-score is 0.71.

The sequence ATCTCTAGGTAAGACTCAGTTCAGAGAAGAACGC registered a PBM binding z-score of 1.16.

TCTTGTAGATCAACAGGAGGTTAAGAAAGATCGA registered a PBM binding z-score of 0.568.

Consider CCAGACAGGTGAGAAGGTAACTCAACCTCGATTA, for which the PBM binding z-score was found to be 0.742.

For the sequence CTACCAAGGTGAGCAAGGTCGTTGATTACTATTC, the PBM binding z-score was found to be 1.62.

Regarding AGTCAAAGTACACTAGGTAACGTAAGATTCAGCT, the PBM binding z-score amounted to 2.33.

On to CGAACTAGGTCAGAAAAGGACAGTGAAGGATGAT, for which the PBM binding z-score is 7.14.

TCATATAGGTAAATGCTAGCTGAAAGTCCGATCT registered a PBM binding z-score of 1.89.

In turn, TTACTAAGGTGAGCTGAGGTCGTTGATCCAACTC showed a PBM binding z-score of 2.66.

The sequence ACTAGCAGGCCAAGTTTGGGTTACTCAAACAAAG gave a PBM binding z-score of 0.439.

In turn, TTACCAAGGTGAGCTGAGGACGTTGATCCAACTC displayed a PBM binding z-score of 1.36.

ATCTCTAGGTAAAAGTTCAATGAATCCCGAGGAT registered a PBM binding z-score of 4.28.

Take GTACCAAGGTGAATGGGTCGTTGATGAGTAGGCG: the PBM binding z-score was 2.44.

Turning to CAGCCTAGGTCAGGGCCAGTATCGGAGGAACGTT, the PBM binding z-score was 1.55.

CAAACTAGGTCAGGAGGTCAAAGTCCGCTTCCCG had a PBM binding z-score of 8.07.

Regarding TAGCCTAGGTCATTCGGGCCAGTATAGTGTCGGC, the PBM binding z-score is 2.76.

ACAGACAGGCGAGTGAAGGTAACTCAGCTGGACG: the PBM binding z-score is -0.121.

In the case of GGAACCAGGGCATTCGAGTTGATAGCATGGCGAT, the PBM binding z-score amounted to 2.91.

ATATGTAGGTTATCGGGTCAGTCAGTTTGCGCAT registered a PBM binding z-score of 7.77.

As to CCTTACGGGTCACTGACAGGTTATATCATTTGGA, the PBM binding z-score was determined as 3.76.

Turning to GCTCGGAGGACAAGGTCAAAGCTTTGTCCGTAGA, the PBM binding z-score was found to be 2.07.

As to GCTAGTTGGTCAGTAAAAGGCCACACACCGGTCG, the PBM binding z-score worked out at 0.216.

CCTTACGGGTCACTGACCGGTTATAGCATTTGGA came in with a PBM binding z-score of 3.86.

For CCTACTGGGCCACGAAGGGTCATTGATTCAGTGA, the PBM binding z-score was 5.28.

In the case of AGAATGAGGGCACGCTGAGTTGATAGCAGAGTAG, the PBM binding z-score stood at 4.73.

GCTAACAGGCCATTTGGGTCACTCAATGACGGGC showed a PBM binding z-score of 1.82.

In turn, TCGAGTAGGTTAGCGGCATTCAGAATGGCGTCGA gave a PBM binding z-score of 0.944.

TATACAGGGTTAAAGGCCAGAGTACGAATGTCGA: the PBM binding z-score stood at 2.95.

CGAACTAGGTCTTCCAGGACAGTGAATACATTGA registered a PBM binding z-score of 3.48.

Sequence TTACCAAGGTGAGCTGAAGTCGTTGATCCAACTC registered a PBM binding z-score of 1.48.

For the sequence CGTGCAAGGTCAAGGTCAGTGAAAGAGACTCGAA, the PBM binding z-score is 4.59.

Regarding CCGAGTAGGTTATGGGGCAATCAGGCAACGGTGA, the PBM binding z-score turned out to be 3.81.

The sequence GCAGACGGGTGAAACGCAGGTAACTCAGGGTGGC had a PBM binding z-score of -0.0586.

TATAGAGGGTCAAAGGCCAGAGTACGAATGTCGA had a PBM binding z-score of 4.43.

For GATACAGGGTCAGCTATAGGCCAGAGTATGGAAA, the PBM binding z-score was 2.31.

ATCTCTAGGTAAGACTCAGTTCAGGGAAGAACGC displayed a PBM binding z-score of 0.842.

Sequence AATACAGGGTCATCGTAGGCCTGAGTACGCACAG displayed a PBM binding z-score of 4.07.

Regarding TCTTGTAGATCACAGGTTAAGAAAGCCGAAGCCT, the PBM binding z-score was 1.8.

The values above are taken from the supplement of paper PMC6555819.
